# Screening data (PubChem BioAssay)
# aSyn rescue = qHTS of alpha-syn Inhibitors; Yeast expressing alpha-synuclein, growth rescue, BacTiter-Glo, 24 h; Potency, µM (doses to about 46.1 µM), inactives show at the highest dose growth rescue (activation), most hits filed as activators; 0.14% of 370,000 active; AID 652106, 2013; note: % of control where 0% means no effect; nearly all actives have a fitted effect of over 65% in size
#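 Rescue of yeast growth: cells expressing toxic alpha-synuclein, induced in galactose at OD600 0.02, incubated with compound 24 h at 30 C. ATP luminescence quantified growth; inhibitors of toxicity appear as activators.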
# FUS suppressor = qHTS for Suppressors of FUS Proteinopathy: Primary screen using FUS-linked yeast assay; AID 1347120, 2019; Potency, µM (series often up to 76.6 µM), usual class: activators; S. cerevisiae FUS-expressing, growth rescue, OD600, 24 h; 0.24% of 390,000 active;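 note: plate controls were DMSO vehicle for no effect and reference control for full effect; nearly all actives have a fitted effect of over 55% in size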
#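 S. cerevisiae expressing FUS from galactose induction served as the toxicity model. Growth after 24hr at 30C, read as absorbance at 600 nm, indicates suppression of toxicity; compounds dosed at several concentrations.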
# TDP43 rescue = qHTS of TDP-43 Inhibitors; TDP-43 expressing yeast growth rescue, BacTiter-Glo, 24 h; Potency, µM (highest dose often 46.1 µM), without a hit: top-dose growth rescue (activation), hits mostly activators; 1.8% of 410,000 active; note: % of control where 0% means no effect; nearly all actives have a fitted effect of over 50% in size
#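 Growth rescue of TDP-43-toxic yeast measured as ATP luminescence (BacTiter-Glo). Cells grown to mid-log in raffinose, induced in galactose at OD600=0.02, exposed to compound 24 hr at 30 deg C.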
# Mito fusion yeast = qHTS Assay for Small Molecule Inhibitors of Mitochondrial Division or Activators of Mitochondrial Fusion; S. cerevisiae fusion-defective mutant growth rescue, CellTiterGlo 48 h; Potency, µM (highest dose often 46.1 µM), without a hit: top-dose growth rescue (activation), hits mostly activators; 0.23% of 320,000 active; AID 485298, 2010; note: % of control where 0% means no effect; nearly all actives have a fitted effect of over 45% in size
#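 Yeast fusion mutant, YPEG (non-fermentable carbon), compound, 48 h at 37C non-permissive; CellTiterGlo added, 10 min RT, luminescence read. Rescued growth = division inhibition.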
# Abeta yeast res = qHTS for compounds that reverse cellular toxicity of Amyloid beta (A-beta) peptide in yeast: Primary Screen; yeast expressing A-beta42, growth rescue, OD600, 48 h; response scale: 0% DMSO, 100% iron-clioquinol control; Potency, µM (titrated, usually from 46.1 µM), actives largely listed as activators; 0.063% of 410,000 active; AID 1347071, 2019; note: nearly all actives have a fitted effect of over 55% in size
#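 Yeast A-beta toxicity model in growth medium with pinned compounds, 48 h at 30 C; growth read as absorbance at 600 nm. Normalized to FeCl3/clioquinol equimolar mix (positive) and DMSO (negative).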
# An asterisk follows results filed as active; i = inactive; ? = inconclusive; · = not tested or not shown; [ ] = remark or other dose. The list is not random: actives were taken first. Their share in the collection is about 2.2%. Calls come from the whole dose curve; as a rule, active = well fitted curve in the direction sought with a large enough effect; inconclusive = small, poorly fitted or top-dose-only effect, or another doubt; inactive = no such curve, though single readings can be large; an effect the other way counts as inactive or inconclusive. Potency is the fitted concentration of half-maximal effect.
SMILES,aSyn rescue,FUS suppressor,TDP43 rescue,Mito fusion yeast,Abeta yeast res
COc1ccc(-c2cc(C(=O)NN=Cc3ccc(C)s3)[nH]n2)cc1,·,i,·,·,·
COc1cc(C2C(C(=O)c3cc4ccccc4o3)=C(O)C(=O)N2CCN2CCOCC2)ccc1OCCC(C)C (stereo not drawn),3.3%,28.2µM*,11.2%,-1.7%,i
COc1ccc(O)c(-c2cc(-c3ccccc3[N+](=O)[O-])[nH]n2)c1,3.5%,i,20.2%,0.4%,i
COc1ccc(C(=O)N/N=C/c2sc3ccccc3c2O)cc1,?,i,?,-1.2%,i
CC1(C(=O)Nc2ccccc2F)CCN1C(=O)Cc1cc(F)ccc1F (stereo not drawn),6.7%,i,7.08µM*,·,i
O=C1C=C(c2ccccc2)C[C@@H](c2ccc(Cl)cc2)C1,8.1%,i,20µM*,?,i
Cc1ccc2cccc(NC(=O)c3cccc4c(Cl)cccc34)c2n1,-2.2%,i,7.9%,·,i
COc1ccc(Oc2c(-c3cccs3)cnn(-c3ccc(C)cc3)c2=O)cc1,·,i,·,·,·
O=C(c1cnc2ccc3ccccc3c2c1)c1cc(F)ccc1O,-1.7%,i,9.7%,-14.0%,?
C=CCC12C=C(OC)C(=O)C(C1=O)C1c3ccccc3CC12 (stereo not drawn),·,i,·,·,·
Cc1cccc(NC(=O)CSc2nnc(SCc3ccc(Cl)cc3)s2)c1,·,i,·,·,·
CC(=O)c1nnn(-c2ccc(F)cc2F)c1C,-1.0%,i,2.2%,-3.1%,i
Cc1ccccc1NC(=S)NC(=O)C1CCCCC1,0.4%,i,25.5%,-11.5%,?
C[C@H](O)[C@@H]1CN2CCc3c([nH]c4c(-c5ccc6c(c5)OCO6)cccc34)[C@@H]2C[C@@H]1N(C)C(=O)c1ccccc1F,·,i,·,·,·
CC(C)(C)OC(=O)NCc1cc2c(cc1/C=C/S(=O)(=O)NCc1ccc(F)cc1)OCO2,·,i,·,·,·
CCOc1cc(C2NN=C(c3ccccc3)S2)ccc1OCc1ccc(F)cc1 (stereo not drawn),-4.6%,i,14.1µM*,2.4%,i
CCCOc1ccc(F)cc1-c1cc(C(=O)Nc2ccc(OC)cc2C)[nH]n1,-9.4%,i,25.1µM*,·,i
O=C(Nc1ccc2c(c1)OCCO2)C(C1CC1)n1c(=O)c(-c2ccco2)nc2ccccc21 (stereo not drawn),8.6%,i,?,·,i
Cc1cc(C(=O)NC2CCC(C)CC2)c(C)o1 (stereo not drawn),?,i,12.6µM*,-4.8%,i
Oc1ccc(Cl)cc1-c1cc(-c2ccccc2Cl)[nH]n1,-2.7%,i,?,?,i
COC(=O)c1ccc(S(=O)(=O)N2CCC(NC(=O)Cc3ccccc3)CC2)cc1,·,i,·,·,·
Cc1[nH]c2ccccc2c1N=Nc1cccc(C(=O)O)c1,-59.4%,i,17.8µM*,1.4%,i
O=C(Nc1ccc(Oc2ccccc2)cc1)C1CC1,-28.6%,i,5.62µM*,-9.3%,i
O=C(COC(=O)/C=C/c1ccc(Cl)cc1Cl)NCC1CCCO1 (stereo not drawn),5.1%[1.84 µM],i,20µM*,·,i
O=C(c1ccc2c(c1)N(Cc1ccc(Cl)cc1)C(=O)c1ccccc1S2(=O)=O)N1CCc2ccccc21,·,7.94µM*,0.0%,·,i
SMILES,aSyn rescue,FUS suppressor,TDP43 rescue,Mito fusion yeast,Abeta yeast res
CC(C)(C)c1ccc(-c2nnc(SCC3CCCCO3)n2-c2ccc(Cl)cc2)cc1 (stereo not drawn),·,i,·,·,·
Cc1cccc(OCCn2c(NC(=O)c3ccco3)nc3ccccc32)c1,5.1%,i,15.8µM*,8.0%,i
CCCn1ccc2c(OCC(=O)Nc3ccc(OC)c(OC)c3)cccc2c1=O,·,i,0.0%,·,i
COc1ccccc1NC(=O)Nc1nc(CC(=O)N2CCN(c3ccccc3F)CC2)cs1,0.0%,28.2µM*,0.0%,-1.3%,i
Cc1nn(C)c(C(=O)N/N=C/c2cccc(Oc3ccccc3)c2)c1Br,7.9%,i,4.47µM*,-1.6%,i
CN(c1ncnc2onc(-c3cccc(Cl)c3)c12)C1CCCCC1,·,i,22.4µM*,·,i
O=C(Nc1cc(Cl)cc(Cl)c1)c1ccc(F)c(S(=O)(=O)N2CCN(c3ccccc3F)CC2)c1,·,i,6.5%,·,i
CN(C)S(=O)(=O)c1cccc(C(=O)NC2CCSc3ccccc32)c1 (stereo not drawn),9.4%,i,-0.6%,0.9%,i
O/N=C/c1ccc(OCc2ccccc2)c(Br)c1,-15.2%,i,12.6µM*,?,i
O=S1(=O)CC2c3ccccc3CN2CN1Cc1ccc(F)cc1 (stereo not drawn),·,i,·,·,·
CCn1c(SCC(=O)Nc2nc(-c3ccccc3)cs2)nnc1-c1ccccc1O,13.7%,i,20µM*,?,i
Cc1nn(CC(=O)OCCOc2ccc(Br)cc2)c(C)c1[N+](=O)[O-],6.0%,i,12.6µM*,7.5%,i
Cc1ccc(NC(=S)NC(=O)C2CCCC2)c(Br)c1,1.0%[1.84 µM],i,14.1µM*,·,?
O=[N+]([O-])c1cc2c(cc1/C=N/Nc1nc(N3CCCC3)nc(N3CCCC3)n1)OCO2,-0.2%,i,?,1.7%,i
COc1ccc(C2=Nn3c(nnc3-c3ccco3)SC2)cc1,7.2%,i,22.4µM*,3.4%,i
CCc1ccc(-c2ccc3nnc(SC)n3n2)cc1,0.0%,i,15.8µM*,-2.7%,·
COc1ccc(-n2nnnc2-c2cccc(OC)c2)cc1,2.2%,i,12.6µM*,-4.4%,i
COc1ccc(N2C(=O)CC(Sc3nc(C)c4c(n3)CCCC4)C2=O)cc1 (stereo not drawn),4.2%,i,-7.6%,-12.0%,i
CCOC(=O)c1cnc2ccc(OC)cc2c1Nc1ccc(OCc2ccccc2Cl)cc1,·,i,20µM*,·,i
Cc1sc2ncn(CC(=O)N3CCN(c4ccc(F)cc4)CC3)c(=O)c2c1S(=O)(=O)N1CCC(C)CC1,·,i,3.2%,·,i
O=C(c1cc(COc2ccc(F)cc2Cl)on1)N1CCN(C2CCCCC2)C(=O)C1,20.4%,·,20µM*,-16.6%,i
COC(=O)[C@]12CCCCC=C1N(CCc1ccc(OC)c(OC)c1)C(=O)[C@H](CC(=O)NCc1ccccc1)C2,1.4%,?,0.0%,·,i
O=C(NCc1cccc2ccccc12)c1cccs1,3.1%,i,12.6µM*,-6.7%,i
O=C(c1ccccc1)c1ccc2ccccc2c1,-12.8%,i,-15.0%,·,i
O=C(CSCc1ccc(Cl)cc1)Nc1ccc2c(c1)OCCO2,4.6%,i,11.2µM*,0.9%,i
CN(C)S(=O)(=O)Oc1cccc(C(=O)Nc2ccc(Cl)cc2)c1,-18.6%,i,22.4µM*,2.3%,i
